# Measured values taken from the supplement of paper PMC6555819.
# Columns and labels:
# Test in all cases: PBM binding z-score (relative to random genomic background probes); higher = stronger binding; sequences stand for … in GC…GCGATTGACAGCGTAGAATGAAGG
# [1] = test system: RARb homodimer (NR concentration 270 nM)
# Outline: (§1)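 Binding z-scores were set against random background probes. The data came from custom Agilent 4×180K protein-binding microarrays carrying double-stranded probes with 34-nt variable regions, incubated 1 h with ligand-free nuclear receptor dimers. Partner-specific antibodies detected binding, and scanned fluorescence was regression-normalized.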
# [2] = test system: RARg:RXRa (NR concentration 270 nM, RXRa partner concentration 90 nM)
# Outline: as §1
# [3] = test system: RARg homodimer (NR concentration 270 nM)
# Outline: as §1
# [4] = test system: RXRa DBDmut IVT, anti-RXR (DBD mutation: RXRa K156A/R161A, NR concentration 90 nM)
# Outline: as §1
# [5] = test system: RXRa homodimer (NR concentration 180 nM)
# Outline: as §1
# [6] = test system: THRa:RXRa (NR concentration 90 nM, RXRa partner concentration 90 nM)
# Outline: as §1
# [7] = test system: THRa homodimer (NR concentration 90 nM)
# Outline: as §1
# [8] = test system: VDR:RXRa (NR concentration 270 nM, RXRa partner concentration 90 nM)
# Outline: as §1
# [9] = test system: VDR homodimer (NR concentration 270 nM)
# Outline: as §1
Sequence,PBM binding z-score [1],PBM binding z-score [2],PBM binding z-score [3],PBM binding z-score [4],PBM binding z-score [5],PBM binding z-score [6],PBM binding z-score [7],PBM binding z-score [8],PBM binding z-score [9]
TCTAGTTGGTCACGGAGGTCACACACGACGGGTA,4.44,4.66,4.79,0.886,4.58,3.61,2.53,5.62,3.25
ATCTCTAGGAAACAAGTTCAGTGAAAGAGAGGAC,1.32,1,0.918,0.688,0.725,0.835,0.164,1.45,2.27
TCATATAGTTAAAAGGTGAAAGTCGGTGTGGTAA,1.92,1.69,0.989,1.66,2.31,1.6,0.712,1.52,0.721
CCGACTGGGGCAAAGGTTGCCATACTCAGTACGA,0.697,1.32,0.395,-0.142,1.32,0.333,-0.54,0.133,0.111
TCTGCTAGGTCAATGATGGTCAGCTAATCTGCTA,2.75,3.45,4.62,1.11,1.89,2.59,0.321,1.32,-0.294
CCGACTGGGCCACGAAAGGTCATTGATTCAGTGA,4.83,4.59,4.35,0.758,4.99,3.87,0.668,4.05,1.78
CTCGAAAAGTCGTGCTCAGGTGAGTATACCAAAC,0.216,0.157,-0.0265,0.322,0.0508,1.75,0.807,-0.141,-0.43
GCTAGTCGGTCAGTAAAAGGTCACACACCGGTCG,5.59,6.16,6.16,0.548,5.55,3.62,1.73,4.18,1.85
ACTATTAGTCGACTTAGGGCAACCGATACGACGC,0.58,0.342,0.707,0.415,0.416,1.09,0.02,-0.299,-0.338
CCTTACGGGGCACTGACAGGTTATAGCATTTGGA,0.4,0.997,0.998,0.12,0.44,0.141,-0.73,-0.341,-0.309
TCGACTAGGTTACCAATGGGGCATTCAGCTTTCT,1.02,1.16,0.432,1.07,0.661,0.557,0.42,0.439,-0.0453
CCGTACGGGTCACGAGGTTATAGCACGACGAGCG,4.11,6.39,5.81,1.55,7.62,3.75,0.803,5.23,1.75
ATATGTAGGTTAGCTAGGGTCATTCAGACTAGGC,3.17,3.33,2.68,1.24,3.71,5,2.64,5.2,3.63
ATCTCTAGGTAAAAATTCAGTGAATCCCGAGGAT,-0.367,0.604,0.58,-0.329,0.184,0.19,-0.0698,-0.13,-0.0746
AATACATGGTCACTAGGCCAGAGTAGGTACGAAT,0.707,0.578,1.01,-0.405,0.58,-0.00579,-0.302,-0.0294,0.15
TCTTGTAGATCTACAGGAGGTTAAGAAAGATCGA,-0.0502,0.199,0.133,0.107,0.709,0.534,-0.449,0.41,-0.594
CGAACGAGGGCATTAGTTGATAGCAAATGCCGAT,0.501,0.774,1.37,2.96,0.438,0.5,-0.321,0.658,1.64
GCATATAGGTAATACAAGGTGAAAGTTCGATTGT,1.57,0.972,0.602,0.513,1.5,4.27,1.28,1.17,0.723
CCTACTGGGCCATCAGGTCATTGCTATCAACGTT,2.55,2.04,1.77,0.254,1.37,3.24,2.94,1.71,1.62
CCTAGCAGGCCAATCTGGGTTACTCAAGGCTTGA,0.0666,-0.247,-0.0907,-0.131,-0.48,1.61,-0.596,-0.43,-0.739
ACTAGTTGATCAGCTGAGGTCACACACAATTCGG,4.17,3.71,3.35,1.75,3.94,4.3,4.96,4.02,4.13
CCTTAAGGGTCAAGGTTATAGCACGGGTGGTACG,4.66,6.46,6.85,2.7,6.61,3.66,1.03,4.72,2.39
CTCAAAAGGTCGTGCTCAGGTGAGTATACCAAAC,2.79,5.29,3.99,2.02,4.73,4.13,1.02,3.5,0.794
CCAGACAGGTGAAAGGTAACTAAGTCTGGTACGC,0.728,1.08,0.582,-0.0522,1.99,0.784,-0.203,0.397,-0.529
TCTTGTAGATCAAGGGTTAAGAAAGCCGAAGCCT,0.274,0.818,0.191,0.293,1.64,0.516,-0.93,0.604,-0.218
TAGCCTAGGTCATTCAGGGGCCAGTCTAGAAAGC,3.1,5.97,4.33,1.66,2.98,3.27,0.478,2.76,1.43

Sequence,PBM binding z-score [1],PBM binding z-score [2],PBM binding z-score [3],PBM binding z-score [4],PBM binding z-score [5],PBM binding z-score [6],PBM binding z-score [7],PBM binding z-score [8],PBM binding z-score [9]
TCTTGTAGATCAACAGGAGGTAAAGAAAGATCGA,-0.473,0.0301,-0.00391,0.122,0.423,0.237,-0.482,0.194,-0.385
TCATATAGGTAAATGCTAGGTGAAAGTGCGATCT,0.752,0.609,0.488,1.55,1,1.64,0.475,0.984,0.485
CTCGAAAGGTCGTGCTCAGGTGAGTAGACCAAAC,2.36,5.23,3.76,1.79,4.83,3.96,0.703,3.08,0.392
ACTATTAGTTGAGTTAGGGCAACCGATACGACGC,0.47,0.417,0.783,0.652,0.292,1.21,0.245,0.0394,0.368
AGAATGAGGTTATTAATATCAGGGAATTGCGGTC,0.652,1.03,0.749,1.73,1.62,2.05,0.737,1.27,1.2
ATCGAAAGGTCGACGACGTGAGTATACACCGTTT,2.21,4.04,3.8,1.3,3.94,1.73,-0.597,2.25,0.228
CCTGCTAGGTCATGGTCAGTTAATCTACAGTATG,3.11,4.04,5.07,2.12,3.12,3.23,1.57,2.28,0.435
CCAGACAGGTGAGAAGGTAAATCAGCCTCGATTA,0.187,0.461,0.353,-0.268,0.202,0.113,-0.24,-0.13,-0.437
ATCTCTAGGTAAAGTACAGTGAAAGATCGATAGA,0.302,0.498,0.733,0.55,0.366,0.609,0.162,-0.177,0.488
CCTCGGAGGACGACAGGAGGTCAGAGCTGCCAGA,2.84,2.54,2.08,-0.23,1.84,2.33,0.421,1.44,0.665
TCTATTAGTTGATTAGGGCAACTGAAACAGCGGA,0.795,0.45,0.804,0.885,0.275,0.533,0.295,0.717,0.318
TATACAGGGTCATAGGCCAGAGTACGAATGTCGA,3.08,5.43,4.72,2.94,6.27,3.5,0.758,4.62,3.52
CGAACGAGGGCATGAGTGGATAGCAAATGCCGAT,0.496,1.27,1.61,2.02,0.916,1.04,-0.129,0.295,0.792
AAAACGAGGGCAATGAGTTGATAGCACGGGTGGC,1.2,1.23,1.6,2.07,1.13,1.31,-0.257,5.46,3.26
TAGTCTAGGTCATGGGCCAGTATACCACGCGAAC,3.09,4.03,4.4,0.663,3.44,3.3,2.25,2.13,0.773
TCTTGTAGATCGGCAGGTTAAGAAAGCTGGCCAA,0.124,-0.0429,-0.399,0.729,0.269,0.308,-0.309,0.405,-0.0576
GCTTGTAGATCAAGGGTAAGAAAGACTAAGCTAA,-0.585,-0.317,-0.393,-0.509,-0.00933,-0.138,-0.974,-0.559,-0.486
ATCTCTAGGTAAAGATAGTTCTGTGAATGCAAAT,-0.0245,0.131,0.453,0.28,0.154,0.478,0.132,0.285,0.175
ATCGAAGGGTCGACGAGGTGAGTATACACCGTTT,1.42,2.38,2.29,0.234,2.33,2.86,0.22,4.01,0.636
CGTCTAAGGTCAGAGAGGTCAGTGAATGCCGAGT,5.36,6.8,7.77,3.83,6.37,4.66,3.81,7.63,5.7
TCATAGAGGTAAACAGGTGAAAGTCCGTAAGTTA,0.716,0.649,0.356,1.07,1.1,0.843,-0.0526,0.83,-0.0713
TTACCAAGGTGAAGGGTCGTTGATGCACGCCTTG,1.79,2.19,1.14,0.00143,3.13,2.35,0.598,1.7,1.16
GATACAGGGTCAAAGCCAGAGTACGCGTATTGAT,2.86,5.42,4.41,3.04,5.84,3.25,0.312,4.5,2.99
ATCGCTAGGTAAAAGTTCAGTGAATCCCGAGGAT,2,1.37,1.46,0.265,1.64,0.795,-0.348,0.809,1.16
CAAACTAGGTCACGAAAGGTCAATGTCGAATGAC,5.73,7.46,8.51,2.11,7.37,5.27,2.55,6.57,2.77
CGAACTCGGTCAAGGACAGTGAATCTCCGCACGC,1.7,1.95,2.98,0.656,0.345,2.15,1.37,0.0619,0.261
